Results published in PubChem BioAssay (NCI).
About 83,000 compounds went through this panel and 20% of them were active in at least one assay; those are over-represented in the sample as a whole.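 Cell lines were cultured in 96-well plates, exposed to a single compound concentration, and assessed for percent growth 48 hours later.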

Columns and labels:
Assay in all cases: NCI-60 one-dose screen, 48 h (100 = growth as untreated, 0 = no growth, -100 = all killed); active means growth percent below 10; inactive means the rest
HCT-15 colon = conditions: 10 µM
HT29 colon = conditions: 10 µM
SNB-19 CNS = conditions: 10 µM
U251 CNS = conditions: 10 µM
PC-3 prostate = conditions: 10 µM
SK-MEL-5 melanoma = conditions: 10 µM
UACC-62 melanoma = conditions: 10 µM unless noted
LOX IMVI melanoma = conditions: 10 µM
SK-MEL-28 melanoma = conditions: 10 µM
EKVX NSCLC = conditions: 10 µM
SN12C renal = conditions: 10 µM
UO-31 renal = conditions: 10 µM
TK-10 renal = conditions: 10 µM unless noted
ACHN renal = conditions: 10 µM
A498 renal = conditions: 10 µM
CCRF-CEM leukemia = conditions: 10 µM
MOLT-4 leukemia = conditions: 10 µM
SK-MEL-2 melanoma = conditions: 10 µM
CAKI-1 renal = conditions: 10 µM

Measured: growth

CNS(=O)(=O)c1ccc(Cl)c(Cl)c1
inactive: HCT-15 colon 99.9% | HT29 colon 106% | SNB-19 CNS 106% | U251 CNS 99.3% | PC-3 prostate 113% | SK-MEL-5 melanoma 96.7% | UACC-62 melanoma 86.6% | LOX IMVI melanoma 102% | SK-MEL-28 melanoma 119% | EKVX NSCLC 99% | SN12C renal 92.7% | UO-31 renal 109% | TK-10 renal 89.4% | ACHN renal 99.5% | A498 renal 104% | CCRF-CEM leukemia 104% | MOLT-4 leukemia 84.9%

COc1ccccc1N1CCN(C(=S)Nc2ccccc2)CC1
inactive: HCT-15 colon 103% | HT29 colon 96.7% | SNB-19 CNS 99.6% | PC-3 prostate 89.9% | SK-MEL-5 melanoma 97.9% | UACC-62 melanoma 98.2% | LOX IMVI melanoma 90.4% | SK-MEL-28 melanoma 105% | SN12C renal 100% | UO-31 renal 75.3% | TK-10 renal 95.6% | ACHN renal 100% | MOLT-4 leukemia 78.7%

Nc1ccccc1C(=O)Nc1ccc(Cl)cc1Cl
inactive: HCT-15 colon 101% | HT29 colon 93.2% | SNB-19 CNS 96.1% | U251 CNS 102% | SK-MEL-5 melanoma 107% | UACC-62 melanoma 88.7% | LOX IMVI melanoma 87.9% | SK-MEL-28 melanoma 100% | SK-MEL-2 melanoma 112% | EKVX NSCLC 99.5% | SN12C renal 103% | UO-31 renal 52.4% | TK-10 renal 118% | ACHN renal 94% | CAKI-1 renal 69.1% | A498 renal 107% | CCRF-CEM leukemia 90.3% | MOLT-4 leukemia 77.7%

CCOC(=O)c1[nH]c(C)c(C(=O)O)c1C
inactive: HCT-15 colon 109% | HT29 colon 105% | SNB-19 CNS 109% | U251 CNS 107% | PC-3 prostate 88.9% | SK-MEL-5 melanoma 108% | UACC-62 melanoma 107% | LOX IMVI melanoma 106% | SK-MEL-2 melanoma 124% | EKVX NSCLC 105% | SN12C renal 99.5% | UO-31 renal 84.7% | TK-10 renal 104% | ACHN renal 102% | CAKI-1 renal 97.3% | A498 renal 102% | CCRF-CEM leukemia 89.6% | MOLT-4 leukemia 91.9%

O=C(c1ccc(O)cc1)c1ccc(O)cc1
inactive: HCT-15 colon 99.6% | HT29 colon 106% | SNB-19 CNS 111% | U251 CNS 94.1% | PC-3 prostate 103% | SK-MEL-5 melanoma 99.3% | UACC-62 melanoma 110% | LOX IMVI melanoma 97.4% | SK-MEL-28 melanoma 110% | SK-MEL-2 melanoma 101% | SN12C renal 109% | UO-31 renal 85% | TK-10 renal 95% | ACHN renal 107% | CAKI-1 renal 110% | A498 renal 73.9% | CCRF-CEM leukemia 106% | MOLT-4 leukemia 102%

O=S(=O)(O)c1ccc(O)c2ccccc12
inactive: HCT-15 colon 113% | HT29 colon 110% | SNB-19 CNS 97.8% | U251 CNS 107% | PC-3 prostate 92% | SK-MEL-5 melanoma 114% | UACC-62 melanoma 101% | LOX IMVI melanoma 92.7% | SK-MEL-28 melanoma 109% | SK-MEL-2 melanoma 97.2% | EKVX NSCLC 88.9% | SN12C renal 103% | UO-31 renal 77.7% | ACHN renal 100% | CAKI-1 renal 68.5% | A498 renal 112% | CCRF-CEM leukemia 99.4% | MOLT-4 leukemia 95.4%

Cc1ccc(N)cc1[N+](=O)[O-]
inactive: HCT-15 colon 106% | HT29 colon 123% | SNB-19 CNS 113% | U251 CNS 98.8% | PC-3 prostate 95.8% | SK-MEL-5 melanoma 111% | UACC-62 melanoma 105% | LOX IMVI melanoma 101% | SK-MEL-2 melanoma 128% | EKVX NSCLC 113% | SN12C renal 109% | UO-31 renal 83.3% | TK-10 renal 107% | ACHN renal 108% | CAKI-1 renal 102% | A498 renal 117% | CCRF-CEM leukemia 84.6% | MOLT-4 leukemia 76.3%

CCCOC(=O)C(O)c1ccccc1 (stereo not drawn)
inactive: HCT-15 colon 97.5% | HT29 colon 103% | SNB-19 CNS 107% | U251 CNS 115% | PC-3 prostate 101% | SK-MEL-5 melanoma 104% | UACC-62 melanoma 98.2% | LOX IMVI melanoma 104% | SK-MEL-28 melanoma 116% | SK-MEL-2 melanoma 106% | EKVX NSCLC 50.6% | SN12C renal 102% | TK-10 renal 106% | ACHN renal 98.3% | CAKI-1 renal 96.3% | A498 renal 94.7% | CCRF-CEM leukemia 88.8% | MOLT-4 leukemia 110%
